The record followed here is PubChem BioAssay (Tox21).

Assay [1] is described as follows: qHTS assay to identify small molecule agonists of the sonic hedgehog signaling (Shh) pathway (AID 1259368; calls by dose curve;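 also: NIH/3T3-derived 3T3Gli1-Luc cells carrying a stable Gli1-driven firefly luciferase reporter; series mostly up to about 92 µM; nearly all actives have a fitted effect of over 15% in size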). The procedure, abridged: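 Hedgehog pathway agonism scored by increased firefly luciferase luminescence in 3T3Gli1-Luc cells treated 24 hr at 37 C; detection used a 30 min room-temperature reagent incubation.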
(In general: Quantitative high-throughput screening tests each substance at several concentrations.)

Assay [2] in a line: qHTS assay to identify small molecule antagonists of the sonic hedgehog signaling (Shh) pathway (AID 1259369; calls by dose curve; also: nearly all actives have a fitted effect of over 45% in size). The procedure, abridged:
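NIH/3T3 stable Gli1-Luc clone, 2,000 cells/well, 4hr settle; cpd + conditioned medium 24hr; Luc reagent 30min RT; luminescence.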

The target of assay [3] is Estrogen receptor beta (Homo sapiens) (UniProt Q92731). The assay is described as follows: qHTS assay to identify small molecule agonists of the estrogen receptor beta (ER-beta) signaling pathway (AID 1259377; active = well fitted activation curve with a large enough effect in the signal ratio in the repeat runs, not every such curve was filed as active; the % refers to the signal ratio). The procedure, abridged: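 Beta-lactamase reporter readout: fluorescence of LiveBLAzer B/G FRET substrate after 2 h at room temperature, following 16 h compound treatment of ER-beta-UAS-bla HEK293T cells at 37C in 2% charcoal-stripped FBS medium.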
Estrogen receptor beta (Homo sapiens), sequence (Q92731 whole entry, looked up): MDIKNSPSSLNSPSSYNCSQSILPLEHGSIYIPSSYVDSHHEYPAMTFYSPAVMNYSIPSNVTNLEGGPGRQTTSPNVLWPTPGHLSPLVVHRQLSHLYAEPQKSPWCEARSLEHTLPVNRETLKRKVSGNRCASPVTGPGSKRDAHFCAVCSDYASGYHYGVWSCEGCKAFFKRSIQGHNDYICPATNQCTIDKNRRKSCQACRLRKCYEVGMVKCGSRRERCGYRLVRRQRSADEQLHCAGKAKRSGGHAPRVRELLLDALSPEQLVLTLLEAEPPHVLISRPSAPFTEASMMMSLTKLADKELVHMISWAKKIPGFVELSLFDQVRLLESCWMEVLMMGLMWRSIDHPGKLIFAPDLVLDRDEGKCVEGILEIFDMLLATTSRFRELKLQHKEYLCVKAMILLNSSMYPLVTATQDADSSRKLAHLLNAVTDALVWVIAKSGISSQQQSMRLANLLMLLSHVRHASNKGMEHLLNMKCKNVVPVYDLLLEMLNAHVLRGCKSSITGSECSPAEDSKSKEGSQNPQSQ

Assay [4] in a line: qHTS assay to identify small molecule agonists of the androgen receptor (AR) signaling pathway in the presence of an antagonist - cell viability counter screen (AID 1259379). Also: nearly all actives have a fitted effect of over 25% in size. Also: potency is read from the fitted curve at half-maximal effect. The procedure, abridged:
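MDA-kb2 viability measured by CellTiter-Fluor fluorescence in the same wells as the luciferase signal; nilutamide 3.0uM final; 15-point compound titration; 16 hr at 37C.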

Assay [5] can be described thus: qHTS assay to identify small molecule agonists of the estrogen receptor beta (ER-beta) signaling pathway - cell viability counter screen (AID 1259380). Also: nearly all actives have a fitted effect of over 30% in size. Also: potency is read from the fitted curve at half-maximal effect. The procedure, abridged: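 Measured: luminescence from CellTiter-Glo after 30 min at room temperature, added to wells already read for the LiveBLAzer FRET reporter (2 hr substrate); ER-beta-UAS-bla HEK293T cells had 16 hr compound treatment at 37C, 5% CO2.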

Assay [6] in a line: qHTS assay to identify small molecule antagonists of the estrogen receptor beta (ER-beta) signaling pathway - cell viability counter screen (AID 1259382). Also: nearly all actives have a fitted effect of over 55% in size. Also: potency is read from the fitted curve at half-maximal effect. The procedure, abridged:
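Readout: luminescence, CellTiter-Glo, same wells as bla assay. System: ER-beta-UAS-bla GripTite HEK293T, 2% charcoal-stripped FBS. Exposure: compounds plus 1nM 17-beta-estradiol, 16 hr, 37C.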

A short description of assay [7]: qHTS assay to identify small molecule agonists or antagonists of the thyroid stimulating hormone receptor (TSHR) signaling pathway - wild type cell line counter screen (AID 1259384; calls by dose curve). The procedure, abridged: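 Wild-type Hek293 cells, 800/well, 18 h at 37C, then compound with Ro20-1724 for 30 min RT. cAMP by HTRF (cAMP-d2/anti-cAMP cryptate), 1 h RT, fluorescence read. 15 concentrations, triplicates.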

Assay [8] has as its target Thyrotropin receptor (Homo sapiens) (UniProt P16473). The experiment in a line: qHTS assay to identify small molecule antagonists of the thyroid stimulating hormone receptor (TSHR) signaling pathway (AID 1259385; calls by dose curve; also: nearly all actives have a fitted effect of over 20% in size). The procedure, abridged:
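TSHR-HEK293 cells (800/well) plated 18 h, then compounds with Ro20-1724 and TSH at 1.5 ng/mL final, 30 min at room temperature. cAMP quantified by HTRF (cAMP-d2/anti-cAMP-cryptate, 1 h); 15 concentrations in triplicate.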

Assay [9] is described as follows: qHTS assay to identify small molecule agonists of the estrogen receptor alpha (ER-alpha) signaling pathway in the presence of an antagonist - cell viability counter screen (AID 1259386).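 Also: series mostly up to about 92 µM; cells exposed to compounds for 22 h at 37 °C before the viability read; nearly all actives have a fitted effect of over 30% in size.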 The procedure, abridged:
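The test measures whether compounds kill ER-alpha reporter cells (VM7Luc4E2) under antagonist co-treatment (ICI-182,780, 10.0nM). Fluorescence from CellTiter-Fluor is read after a 22hr exposure.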

The target of assay [10] is Progesterone receptor (Homo sapiens) (UniProt P06401). The experiment in a line: qHTS assay to identify small molecule agonists of the progesterone receptor (PR) signaling pathway (AID 1346784; calls by dose curve; also: nearly all actives have a fitted effect of over 30% in size; also: potency is read from the fitted curve at half-maximal effect). The procedure, abridged:
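HEK 293T PR-UAS-bla reporter cells, 2% charcoal-stripped FBS; 6 hr settle at 37C/5% CO2, compound (DMSO) 16 hr, LiveBLAzer B/G FRET substrate 2 hr RT, fluorescence intensity read.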

Assay [11] has the same target. The experiment in a line: qHTS assay to identify small molecule antagonists of the progesterone receptor (PR) signaling pathway (AID 1346795; active = well fitted inhibition curve with a large enough effect in the signal ratio in the repeat runs, not every such curve was filed as active; the % refers to the signal ratio; also: potency is read from the fitted curve at half-maximal effect). The procedure, abridged: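 Beta-lactamase reporter, HEK293T PR-UAS-bla line; 2% charcoal-stripped FBS; 6 hr pre-incubation, 37C/5% CO2. Compound + R5020 1 nM final, 16 hr. LiveBLAzer B/G FRET substrate, 2 hr RT; fluorescence intensity read.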

Assay [12] is described as follows: qHTS assay to identify small molecule antagonists of the progesterone receptor (PR) signaling pathway - cell viability counter screen (AID 1346798). Also: series mostly up to about 92 µM; nearly all actives have a fitted effect of over 50% in size. The procedure, abridged: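 Luminescence readout (CellTiter-Glo, 30 min, RT) of viability in PR-UAS-bla HEK293T cells exposed to compound and R5020 agonist for 16 hr at 37C, 5% CO2; run in the same wells as the beta-lactamase reporter read.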

Assay [13] in a line: qHTS assay to identify small molecule antagonists of the TGF-beta/Smad signaling pathway - cell viability counter screen (AID 1346824). Also: nearly all actives have a fitted effect of over 50% in size. The procedure, abridged: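 SBE-bla HEK 293T cells, incubated overnight, then compound plus 0.25 ng/mL TGF-beta1 (stock added) for 5 hr at 37 C. Viability was read in the same wells by CellTiter-Glo luminescence after 30 min at room temperature.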

A short description of assay [14]: qHTS assay to identify small molecule agonists of the TGF-beta/Smad signaling pathway - cell viability counter screen (AID 1346829). Also: top concentration of the series differs between compounds; nearly all actives have a fitted effect of over 45% in size. The procedure, abridged: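 HEK 293T SBE-bla line, 5 hr compound exposure at 37 C, multiplexed CellTiter-Glo viability read by luminescence.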
Assay [15] is described as follows: qHTS assay to identify small molecule agonists of the TGF-beta/Smad signaling pathway (AID 1346859; active = well fitted activation curve with a large enough effect in the signal ratio in the repeat runs, not every such curve was filed as active; the % refers to the signal ratio; also: series mostly up to about 77 µM). The procedure, abridged:
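Read-out: fluorescence at 460 and 530 nm (405 nm excitation) after a 2 hr room-temperature incubation with beta-lactamase FRET substrate. SBE-bla HEK 293T cells had been treated with test compounds for 5 hr at 37 C.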

In assay [16] the target is Thyrotropin-releasing hormone receptor (Homo sapiens) (UniProt P34981). The assay is described as follows: qHTS assay to identify small molecule antagonists of the thyrotropin-releasing hormone receptor (TRHR) signaling pathway (AID 1346877; active = well fitted inhibition curve with a large enough effect in the repeat runs, not every such curve was filed as active; also: series mostly up to about 51 µM). The procedure, abridged: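 Overnight-plated (18 h, 37 °C) HEK293 cells expressing TRHR were dye-loaded 2 h, treated with compound, then stimulated with TRH at 1 nM final. Fluorescence intensity was captured every second for 3 min.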
Thyrotropin-releasing hormone receptor (Homo sapiens), sequence (P34981 whole entry, looked up): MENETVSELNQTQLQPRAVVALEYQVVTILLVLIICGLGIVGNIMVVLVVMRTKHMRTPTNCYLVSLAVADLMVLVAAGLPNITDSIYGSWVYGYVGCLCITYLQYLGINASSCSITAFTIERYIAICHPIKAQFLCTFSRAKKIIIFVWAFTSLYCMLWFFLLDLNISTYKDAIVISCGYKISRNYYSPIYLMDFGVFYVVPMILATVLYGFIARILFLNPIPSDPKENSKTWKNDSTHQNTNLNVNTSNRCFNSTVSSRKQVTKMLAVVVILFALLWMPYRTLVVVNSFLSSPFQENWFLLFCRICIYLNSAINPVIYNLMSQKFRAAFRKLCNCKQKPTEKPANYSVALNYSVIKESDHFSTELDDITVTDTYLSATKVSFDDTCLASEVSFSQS

In assay [17] the target is Estrogen receptor beta (Homo sapiens) (UniProt Q92731). The experiment in a line: qHTS assay to identify small molecule antagonists of the estrogen receptor beta (ER-beta) signaling pathway (AID 1259378; active = well fitted inhibition curve with a large enough effect in the signal ratio in the repeat runs, not every such curve was filed as active; the % refers to the signal ratio). The procedure, abridged: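 ER-beta-UAS-bla HEK293T cells in 2% charcoal-stripped FBS medium treated with compound plus 1nM final 17-beta-estradiol for 16 hr at 37C. Beta-lactamase reporter read by FRET substrate fluorescence after 2 hours at room temperature.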

The target of assay [18] is Estrogen receptor (Homo sapiens) (UniProt P03372). The experiment in a line: qHTS assay to identify small molecule agonists of the estrogen receptor alpha (ER-alpha) signaling pathway in the presence of an antagonist (AID 1259383; calls by dose curve; also: top concentration of the series differs between compounds; nearly all actives have a fitted effect of over 15% in size). The procedure, abridged: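 Quantitative HTS confirmation: compounds titrated at 15 concentrations onto estrogen-deprived VM7Luc4E2 cells carrying a four-ERE luciferase construct, with ICI-182,780 present at 10.0nM final. Signal is luminescence after 22hr exposure.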
Estrogen receptor (Homo sapiens), sequence (P03372 whole entry, looked up): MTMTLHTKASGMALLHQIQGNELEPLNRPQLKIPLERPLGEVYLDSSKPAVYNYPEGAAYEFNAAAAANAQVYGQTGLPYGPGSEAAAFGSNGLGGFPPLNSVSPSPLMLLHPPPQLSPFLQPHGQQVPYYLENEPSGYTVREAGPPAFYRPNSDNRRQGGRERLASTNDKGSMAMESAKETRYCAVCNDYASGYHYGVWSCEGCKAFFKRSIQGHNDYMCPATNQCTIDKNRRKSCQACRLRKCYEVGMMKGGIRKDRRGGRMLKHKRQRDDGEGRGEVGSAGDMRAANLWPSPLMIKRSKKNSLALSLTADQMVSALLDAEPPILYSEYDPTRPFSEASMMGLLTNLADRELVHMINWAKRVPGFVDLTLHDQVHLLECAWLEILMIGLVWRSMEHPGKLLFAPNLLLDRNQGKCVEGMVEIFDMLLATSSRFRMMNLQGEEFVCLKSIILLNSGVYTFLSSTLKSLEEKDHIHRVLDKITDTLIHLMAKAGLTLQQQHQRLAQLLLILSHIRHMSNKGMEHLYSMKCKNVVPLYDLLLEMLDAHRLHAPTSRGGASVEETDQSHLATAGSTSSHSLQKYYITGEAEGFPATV

Assay [19] in a line: qHTS assay to identify small molecule agonists of the progesterone receptor (PR) signaling pathway - cell viability counter screen (AID 1346799; calls by dose curve; also: nearly all actives have a fitted effect of over 45% in size; also: potency is read from the fitted curve at half-maximal effect). The procedure, abridged:
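HEK293T PR-UAS-bla, 3,000 cells/well, 2% charcoal-stripped FBS; 6 h settle, compound 16 h at 37C/5% CO2; LiveBLAzer 2 h RT, then CellTiter-Glo 30 min RT, luminescence read.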

Assay [20] concerns the target Androgen receptor (Homo sapiens) (UniProt P10275). The assay is described as follows: qHTS assay to identify small molecule agonists of the androgen receptor (AR) signaling pathway in the presence of an antagonist (AID 1259381; calls by dose curve; also: nearly all actives have a fitted effect of over 15% in size). The procedure, abridged:
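Luminescent ONE-Glo read, 30min at room temperature, follows 16hr compound exposure (15 concentrations) of MDA-kb2 cells at 37C, 0% CO2, with nilutamide added at 3.0uM final.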

Structures are written as SMILES. Where “and” joins values, the source holds several entries; their conditions need not be identical. Identical values can stand only once. Results filed as inconclusive are left out. Some compounds were tested as several samples or in several runs, with calls that do not always agree. Calls of active or inactive are those of the source. Unless noted, calls follow the shape of the dose curve; as a rule, active = well fitted curve in the direction sought with a large enough effect in the repeat runs; inconclusive = weak or mixed curves; inactive = no such curve, though single readings can be large; an effect the other way counts as inactive or inconclusive.

Progesterone receptor (Homo sapiens), sequence (P06401 whole entry, looked up): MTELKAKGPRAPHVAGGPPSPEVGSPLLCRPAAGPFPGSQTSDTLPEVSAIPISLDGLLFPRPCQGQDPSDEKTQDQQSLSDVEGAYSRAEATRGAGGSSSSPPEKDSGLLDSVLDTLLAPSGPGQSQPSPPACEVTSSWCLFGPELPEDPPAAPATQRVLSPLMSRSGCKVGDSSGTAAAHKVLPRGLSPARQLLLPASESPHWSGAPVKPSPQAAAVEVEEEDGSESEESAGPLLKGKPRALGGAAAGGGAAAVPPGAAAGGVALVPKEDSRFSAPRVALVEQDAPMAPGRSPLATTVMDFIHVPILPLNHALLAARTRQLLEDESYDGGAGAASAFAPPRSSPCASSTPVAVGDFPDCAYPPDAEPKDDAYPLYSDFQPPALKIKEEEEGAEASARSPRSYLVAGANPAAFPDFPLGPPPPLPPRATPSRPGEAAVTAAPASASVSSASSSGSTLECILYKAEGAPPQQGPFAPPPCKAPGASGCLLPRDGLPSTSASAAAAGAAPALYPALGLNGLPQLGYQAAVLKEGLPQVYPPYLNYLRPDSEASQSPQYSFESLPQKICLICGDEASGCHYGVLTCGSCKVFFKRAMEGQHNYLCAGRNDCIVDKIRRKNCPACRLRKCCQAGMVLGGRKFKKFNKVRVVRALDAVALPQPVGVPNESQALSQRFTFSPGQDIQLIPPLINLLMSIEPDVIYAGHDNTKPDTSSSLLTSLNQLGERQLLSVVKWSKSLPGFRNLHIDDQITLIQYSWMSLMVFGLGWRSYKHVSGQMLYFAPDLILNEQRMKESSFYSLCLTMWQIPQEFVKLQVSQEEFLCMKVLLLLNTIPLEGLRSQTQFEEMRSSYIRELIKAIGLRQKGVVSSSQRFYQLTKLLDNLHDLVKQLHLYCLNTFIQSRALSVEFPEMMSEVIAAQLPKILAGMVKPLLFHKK
Thyrotropin receptor (Homo sapiens), sequence (P16473 whole entry, looked up): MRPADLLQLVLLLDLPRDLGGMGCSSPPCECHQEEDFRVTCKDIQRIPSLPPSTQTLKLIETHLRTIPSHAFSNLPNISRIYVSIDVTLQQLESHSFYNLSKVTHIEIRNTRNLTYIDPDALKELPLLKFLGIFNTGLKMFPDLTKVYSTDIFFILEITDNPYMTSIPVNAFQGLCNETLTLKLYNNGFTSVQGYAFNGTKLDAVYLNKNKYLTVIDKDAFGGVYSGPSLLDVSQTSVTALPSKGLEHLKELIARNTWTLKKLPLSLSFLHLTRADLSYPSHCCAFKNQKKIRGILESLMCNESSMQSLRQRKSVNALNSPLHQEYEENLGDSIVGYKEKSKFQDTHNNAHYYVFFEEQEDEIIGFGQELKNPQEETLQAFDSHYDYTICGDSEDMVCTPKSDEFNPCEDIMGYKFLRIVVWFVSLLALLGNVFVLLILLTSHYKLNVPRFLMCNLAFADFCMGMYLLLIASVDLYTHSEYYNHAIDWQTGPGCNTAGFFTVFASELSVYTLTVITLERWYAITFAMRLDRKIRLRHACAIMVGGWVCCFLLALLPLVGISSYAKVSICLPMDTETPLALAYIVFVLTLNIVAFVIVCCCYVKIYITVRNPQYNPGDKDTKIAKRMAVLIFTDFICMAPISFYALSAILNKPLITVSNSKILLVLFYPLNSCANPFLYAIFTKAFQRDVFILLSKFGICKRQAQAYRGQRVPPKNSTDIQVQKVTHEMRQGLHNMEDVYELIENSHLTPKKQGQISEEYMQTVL
Androgen receptor (Homo sapiens), sequence (P10275 whole entry, looked up): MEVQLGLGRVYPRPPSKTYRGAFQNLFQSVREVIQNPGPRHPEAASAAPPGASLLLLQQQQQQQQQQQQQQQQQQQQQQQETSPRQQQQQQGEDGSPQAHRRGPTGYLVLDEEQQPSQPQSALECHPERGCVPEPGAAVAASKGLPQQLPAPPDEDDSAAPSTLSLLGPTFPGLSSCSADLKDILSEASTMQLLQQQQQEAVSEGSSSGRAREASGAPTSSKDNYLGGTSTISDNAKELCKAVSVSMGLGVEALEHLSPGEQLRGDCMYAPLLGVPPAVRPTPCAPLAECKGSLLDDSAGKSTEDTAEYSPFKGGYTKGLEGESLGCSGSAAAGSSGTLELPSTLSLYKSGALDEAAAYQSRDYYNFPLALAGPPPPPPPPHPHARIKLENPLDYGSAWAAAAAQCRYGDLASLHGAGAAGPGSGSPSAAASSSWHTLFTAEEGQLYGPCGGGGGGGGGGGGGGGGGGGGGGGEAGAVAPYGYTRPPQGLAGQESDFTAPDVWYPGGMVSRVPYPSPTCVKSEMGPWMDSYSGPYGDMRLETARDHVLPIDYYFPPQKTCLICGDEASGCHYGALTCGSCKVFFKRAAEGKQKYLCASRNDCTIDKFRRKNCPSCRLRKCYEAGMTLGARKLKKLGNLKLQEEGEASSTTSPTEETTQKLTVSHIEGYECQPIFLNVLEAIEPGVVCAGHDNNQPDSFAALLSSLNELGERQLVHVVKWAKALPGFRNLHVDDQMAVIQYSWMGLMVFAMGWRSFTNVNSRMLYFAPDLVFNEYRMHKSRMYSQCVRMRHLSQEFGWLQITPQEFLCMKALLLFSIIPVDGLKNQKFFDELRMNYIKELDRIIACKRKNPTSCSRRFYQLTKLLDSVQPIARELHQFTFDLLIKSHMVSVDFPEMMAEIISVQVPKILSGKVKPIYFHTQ

Regarding `O=C(O)C(F)(F)C(F)(F)C(F)(F)C(F)(F)C(F)(F)C(F)(F)C(F)(F)F`, the Potency entry in assay [1], in [2], in assay [3], in assay [4], in assay [6] and in assay [9] was “inactive” each time. For the same molecule, the Potency result in assay [10], in assay [11], in assay [12], in assay [13], in [14] and in [16] was “inactive” throughout. Besides, the Potency in [5] was 30.6 µM (active) and 24.3 µM (active). Besides, the result in assay [7], in assay [8] and in assay [15] was inactive.
Regarding `NC(=S)Nc1ccccc1`, the Potency entry in [1], in assay [2], in assay [3], in [17], in [18] and in assay [9] was “inactive” throughout. For the same molecule, the Potency result in assay [10], in [11], in assay [12], in assay [19], in [13] and in [14] was “inactive” throughout. Also, in [16], the Potency entry is “inactive”. Besides, the Potency was 24.7 µM (active) and inactive in assay [4]; 27.8 µM (active) and inactive in [6]. In addition, the result in assay [7], in [8] and in assay [15] was inactive.
Turning to `Brc1ccc(Oc2cc(Br)c(Br)cc2Br)c(Br)c1`, the Potency result in assay [1], in assay [2], in assay [3], in [17], in [4] and in assay [6] was “inactive” each time. In addition, the Potency result in assay [18], in assay [9], in [10], in assay [12], in assay [13] and in assay [14] was “inactive” each time. Besides, the Potency entry in [16] was “inactive”. Further, the Potency is 30.6 µM (active) in [5]; 38.6 µM (active) and 43.6 µM (active) in assay [19]. Besides, the call in assay [15] was inactive.
As for `CC(C)(C)c1ccccc1O`, the Potency entry in assay [1], in [2], in assay [3], in [17], in [4] and in [5] was “inactive” throughout. Moreover, the Potency result in [6], in [9], in [10], in [11], in assay [12] and in [19] was “inactive” in each case. The Potency result in assay [13], in [14] and in assay [16] was “inactive” throughout. The molecule was classed as inactive in assay [15].
In the case of `CN(C)C(=O)Nc1ccc(Cl)cc1`, the Potency result in [1], in [2], in assay [3], in [4], in [5] and in assay [6] was “inactive” each time. Further, the Potency result in assay [9], in assay [11], in [12], in [19], in [13] and in assay [14] was “inactive” in each case. For the same molecule, the outcome in [7], in [8] and in assay [15] was inactive.
On to `CC(C)(OOC(C)(C)c1ccccc1)c1ccccc1`, for which the Potency entry in [1], in assay [2], in [3], in [4], in assay [5] and in [20] was “inactive” in each case. Further, the Potency result in assay [9], in [10], in assay [12], in assay [19], in assay [13] and in assay [14] was “inactive” each time. In addition, in assay [16], the Potency result is “inactive”. The result in assay [7], in [8] and in assay [15] was inactive.
On to `C#C[C@]1(O)CC[C@H]2[C@@H]3CCC4=CC(=O)CC[C@]4(C)[C@H]3CC[C@@]21C`, for which the Potency result in [1], in assay [2], in assay [3], in assay [17], in assay [4] and in assay [5] was “inactive” in each case. Besides, the Potency entry in assay [9], in assay [11], in assay [12], in [19], in assay [13] and in [14] was “inactive” throughout. The Potency entry in [16] was “inactive”. Moreover, the molecule was classed as inactive in assay [7], in assay [8] and in [15]. In addition, the Potency in [10] was 0.0243 µM (active).
Take `CCOc1cc(Oc2ccc(C(F)(F)F)cc2Cl)ccc1[N+](=O)[O-]`: the Potency entry in assay [1], in assay [2], in assay [3], in assay [4], in [5] and in [6] was “inactive” each time. The Potency entry in assay [18], in assay [9], in assay [10], in assay [12], in assay [13] and in assay [14] was “inactive” each time. In addition, in assay [16], the Potency result is “inactive”. Moreover, the result in assay [7], in assay [8] and in [15] was inactive. Further, the Potency in [11] was 15.5 µM (active) and 13.7 µM (active).
